Screening data from PubChem.
GSH bead fluor: GSH bead compound fluorescence profile. GSH beads flow cytometry, compound fluorescence 488/530 nm; hits give high values. fluorescence (KMESF) at 10 µM. 190,000 tested, 0.25% active. AID 1776; in the data active means fluorescence above about 89;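 further: glutathione beads carrying GST-tagged Bcl family fusion proteins plus one bare bead set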
RGS16-Gao: modulates binding between human RGS16 and Galphao; O15492+P09471; binding response (% of control), % at 10 µM; 220,000 tested, 0.38% active; bead-based flow cytometry RGS16-Galphao binding, fluorescence; actives lie on both sides;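 further: Galphao activated by GDP with aluminum fluoride before binding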
RGS7-Gao reg: modulates binding of RGS7 to human Galphao; binding response (% of control), % at 10 µM; 220,000 tested, 0.35% active; Multiplexed bead flow cytometry; actives lie on both sides; AID 1439; in the data active means binding response below about 49% or above about 150%; inconclusive means no clear call, values can overlap the other calls; inactive means in between;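 further: fluorescent Galphao held in activated GDP-AlF4 state binding bead-coupled RGS7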
RGS8-Gao reg: regulators of human RGS8-Galphao interaction; P09471; multiplexed bead flow cytometry, RGS8-Galphao binding; actives lie on both sides; response (percent of control binding), % at 10 µM; 220,000 tested, 0.34% active; AID 1423; in the data active means response below about 60% or above about 140%; inactive means in between;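 further: Galphao activated as the GDP aluminium fluoride complex binding bead-coupled RGS8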
RGS4-Gao reg: human RGS4-Galphao interaction regulation. P09471. Multiplexed bead flow cytometry, RGS4-Galphao binding; actives lie on both sides. 220,000 tested, 0.33% active. binding response (% of control), % at 10 µM. AID 1415; in the data active means binding response below about 49% or above about 150%; inactive means in between;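 further: fluorescent Galphao activated with aluminum fluoride binding bead-coupled RGS4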
Avidin bead fluor: compound fluoresces at 488/530 nm on avidin beads. fluorescence (KMESF) at 10 µM. compound fluorescence 488/530 nm, flow cytometry; hits give high values. 220,000 tested, 0.38% active. AID 1775; in the data active means fluorescence above about 47
RGS4-Gao HTS: regulators of human RGS4-Galphao interaction | shares compounds with RGS16-Gao | multiplexed bead flow cytometry, RGS–Galpha-o binding | RGS4–Galpha-o binding response, % at 10 µM | 1,600 tested, 99% active | AID 1504;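 further: fluorescently labeled Galpha-o bound to GDP with aluminium fluoride binding biotinylated RGS beads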
Biotin-avidin: biotin-avidin bead binding disruption counter-screen | shares compounds with RGS16-Gao | streptavidin beads, fluorescein-biotin binding, flow cytometry | inhibition, % at 10 µM | 1,700 tested, under 10 active;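 active means inhibition above 50%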;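 further: median green fluorescence of gated singlet beads compared with DMSO control wells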
RGS8-Gao single: confirmation of regulators of human RGS8-Galphao interaction | AID 1836 | binding response (% of control), % at 10 µM | shares compounds with RGS16-Gao | bead-based flow cytometry RGS8-Galphao binding, fluorescence; actives lie on both sides | 1,700 tested, 3% active; in the data active means binding response below about 72% or above about 130%; inactive means in between;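 further: Galphao activated as GDP AlF4 complex before binding bead RGS8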
RGS7-Gao single: confirmation of regulators of human RGS7-Galphao interaction | shares compounds with RGS16-Gao | bead-based flow cytometry RGS7-Galphao binding; actives lie on both sides | response (percent of control binding), % at 10 µM | 1,700 tested, 7.8% active | AID 1837; in the data active means response below about 75% or above about 130%; inactive means in between;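 further: fluorescent Galphao activated with GDP and aluminum fluoride binding bead-coupled RGS7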
RGS16-Gao single: RGS16-Galphao interaction regulation, single point confirmation; response (% of control binding), % at 10 µM; bead-based flow cytometry, RGS16-Galphao binding; actives lie on both sides; 1,700 tested, 4% active; shares compounds with RGS16-Gao; in the data active means response below about 74% or above about 130%; inactive means in between;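 further: Galphao activated as the GDP aluminium fluoride complex binding bead-coupled RGS16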
RGS4-Gao single: RGS4-Galphao interaction regulation, single point confirmation. shares compounds with RGS16-Gao. RGS4-Galphao binding, multiplexed bead flow cytometry; actives lie on both sides. binding response (% of control), % at 10 µM. 1,700 tested, 4% active. AID 1840; in the data active means binding response below about 74% or above about 130%; inactive means in between
RGS19-Gao conf: RGS19-Galphao interaction regulation, single point confirmation | AID 1841 | bead-based flow cytometry RGS19-Galphao binding; actives lie on both sides | 1,700 tested, 5% active | shares compounds with RGS16-Gao | response (percent of control binding), % at 10 µM; in the data active means response below about 50% or above about 160%; inactive means in between
Target sequence (P09471 whole entry, looked up): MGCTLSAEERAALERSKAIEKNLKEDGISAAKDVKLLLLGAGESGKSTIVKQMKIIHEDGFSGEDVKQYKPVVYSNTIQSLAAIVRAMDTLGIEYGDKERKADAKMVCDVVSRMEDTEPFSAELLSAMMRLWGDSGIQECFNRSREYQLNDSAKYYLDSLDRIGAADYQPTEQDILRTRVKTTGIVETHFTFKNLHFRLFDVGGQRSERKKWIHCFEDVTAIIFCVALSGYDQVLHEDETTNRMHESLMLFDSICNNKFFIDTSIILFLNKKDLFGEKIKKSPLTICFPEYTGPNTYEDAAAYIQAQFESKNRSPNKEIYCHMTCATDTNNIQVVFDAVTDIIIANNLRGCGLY
Target sequence (P49795 whole entry, looked up): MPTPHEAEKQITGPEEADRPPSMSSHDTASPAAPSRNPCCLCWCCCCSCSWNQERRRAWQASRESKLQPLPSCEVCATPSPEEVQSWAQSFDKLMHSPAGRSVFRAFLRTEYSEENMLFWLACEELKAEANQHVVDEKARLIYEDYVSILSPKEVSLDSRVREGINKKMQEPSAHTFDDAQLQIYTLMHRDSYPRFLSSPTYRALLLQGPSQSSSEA
Hits are given with their value; [ ] = remark or other dose. In the library only some 1.2% were active in any assay of this set; here they are far more common. Unless noted, how the calls were made is not given here.

`CCCN1CN(c2ccccc2)C(=S)N(c2ccccc2)C1` gave RGS16-Gao inactive, RGS7-Gao reg inconclusive, RGS8-Gao reg inactive, RGS4-Gao reg 195.1[activator], Avidin bead fluor inactive, Biotin-avidin inactive, RGS8-Gao single inactive, RGS7-Gao single inactive, RGS16-Gao single inactive, RGS4-Gao single inactive and RGS19-Gao conf inactive.
Screening CCC(CC)=N/N=C/c1c(O)n(CC)c2cc(C3=NNC(=O)CC3)ccc12 returned GSH bead fluor inactive, RGS16-Gao 24, RGS7-Gao reg inactive, RGS8-Gao reg inactive, RGS4-Gao reg inactive, Avidin bead fluor inactive, RGS4-Gao HTS 80, Biotin-avidin inactive, RGS8-Gao single inactive, RGS7-Gao single inactive, RGS16-Gao single inactive, RGS4-Gao single inactive and RGS19-Gao conf inactive.
Screening C=CCSc1nnc2c(n1)OC(c1ccccn1)N(C(C)=O)c1ccccc1-2 (stereo not given) returned GSH bead fluor inactive, RGS16-Gao inactive, RGS7-Gao reg 168.1[activator], RGS8-Gao reg inactive, RGS4-Gao reg inactive, Avidin bead fluor 215, RGS4-Gao HTS 122.1, Biotin-avidin inactive, RGS8-Gao single inactive, RGS7-Gao single inactive, RGS16-Gao single inactive, RGS4-Gao single inactive and RGS19-Gao conf inactive.
For COC(=O)[C@@H]1C[C@@]2(O)[C@@H](O)[C@@H](O)[C@@H](O)C[C@H]2N1C/C=C/c1ccccc1 the results were RGS16-Gao inactive, RGS7-Gao reg inconclusive, RGS8-Gao reg inactive, RGS4-Gao reg inactive and Avidin bead fluor inactive.
`S=c1[nH]nc(-c2cc(-c3ccccc3)n[nH]2)n1/N=C/c1ccc(Br)s1` gave RGS16-Gao inactive, RGS7-Gao reg inconclusive, RGS8-Gao reg inactive, RGS4-Gao reg inactive and Avidin bead fluor inactive.
`CN(Cc1cn(C)nc1-c1ccccc1F)CC1CCN(Cc2ccccc2)CC1` gave RGS16-Gao inactive, RGS7-Gao reg inconclusive, RGS8-Gao reg inactive, RGS4-Gao reg inactive and Avidin bead fluor inactive.
Screening Cc1onc(-c2ccccc2Cl)c1C(=O)Oc1cccc2cccnc12 returned GSH bead fluor inactive, RGS16-Gao inactive, RGS7-Gao reg inactive, RGS8-Gao reg inactive, RGS4-Gao reg inactive and Avidin bead fluor inactive.
For O=S(=O)(NCC(Nc1ccc(Cl)cc1)c1ccccc1)c1ccccc1 (stereo not given) the results were GSH bead fluor inactive, RGS16-Gao inactive, RGS7-Gao reg inactive, RGS8-Gao reg inactive, RGS4-Gao reg inactive and Avidin bead fluor inactive.
For COc1ccc(-c2nnc(SCc3ccc(C(=O)O)cc3)n2N)cc1 the results were RGS16-Gao inactive, RGS7-Gao reg inconclusive, RGS8-Gao reg inactive, RGS4-Gao reg inactive and Avidin bead fluor inactive.
`CCc1ccc(NC(=O)Nc2cccs2)cc1` gave GSH bead fluor inactive, RGS16-Gao -19.6, RGS7-Gao reg -10.8, RGS8-Gao reg 5.8, RGS4-Gao reg -31.7, Avidin bead fluor inactive, Biotin-avidin inactive, RGS8-Gao single inactive, RGS7-Gao single inactive, RGS16-Gao single inactive, RGS4-Gao single inactive and RGS19-Gao conf inactive.
